Usually inhibition stands for the relative decrease from the control value, in per cent.

Molecules are shown by their SMILES. Several values for one entry are separate records, joined by “and”; a condition that tells them apart may be missing. Equal entries are not always repeated. The whole screen tested about 290,000 compounds, of which about 260 (0.09%) were called active. Cut-off read from the data, not from the text of the source: active = inhibition above about 50%; inactive = the rest. For the sample, actives were picked, then their nearest neighbours and some compounds at random. Entries with a potency or affinity are not part of this list.

The target in this experiment is Kappa-type opioid receptor (Homo sapiens) (UniProt P41145). Kind of experiment: KOR antagonists, beta-arrestin recruitment, cell-based, luminescence, uHTS (AID 1778). Conditions: antagonist mode, stronger effect = higher value; at 10 µM unless noted. Background: Arrestin recruitment assays detect the binding of arrestin to an activated receptor.
Sequence of Kappa-type opioid receptor (Homo sapiens) (P41145 whole entry, looked up): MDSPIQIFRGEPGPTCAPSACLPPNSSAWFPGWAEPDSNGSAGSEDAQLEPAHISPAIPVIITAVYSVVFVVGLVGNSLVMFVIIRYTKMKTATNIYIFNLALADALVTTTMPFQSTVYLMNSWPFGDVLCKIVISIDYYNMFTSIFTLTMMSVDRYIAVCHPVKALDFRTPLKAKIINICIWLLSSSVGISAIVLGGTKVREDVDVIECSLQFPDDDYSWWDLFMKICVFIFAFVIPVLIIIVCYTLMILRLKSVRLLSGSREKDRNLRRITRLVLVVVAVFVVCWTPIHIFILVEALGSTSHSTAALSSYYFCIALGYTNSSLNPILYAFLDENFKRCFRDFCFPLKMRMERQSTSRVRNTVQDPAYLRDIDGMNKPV
Regarding `O=S1(=O)NC(=NCCc2ccccn2)c2ccccc21`, the inhibition is 20.9% (inactive).

In the case of `O=C(c1ccc(CS(=O)(=O)c2ccc(Br)cc2)o1)N1CCN(c2ccc(F)cc2)CC1`, the inhibition is 3.6% (inactive).

Consider `COc1cc(NC(=O)CN2C(=O)CN(C)C2=O)c(C)cc1[N+](=O)[O-]`, for which the inhibition is -7.1% (inactive).

Take `C=CCn1c(O)c(N=NC(=S)Nc2cccc(C)c2)c2ccccc21`: the inhibition was 34% (inactive).

As to `Fc1ccc(NC(=S)NC2CC3CCC(C2)N3Cc2ccco2)cc1` (centres undefined), the inhibition was 22.9% [at 20 µM] (inactive).

For `CCOc1ccc(/C=C2/SC(=S)N(C(C(=O)O)c3ccccc3)C2=O)cc1OCC` (centres undefined), the inhibition was -34.9% (inactive).

On to `COc1cc(NS(=O)(=O)c2ccc(C)cc2)c2ncccc2c1`, for which the inhibition is 7.9% (inactive).

Consider `Cc1sc2nc(C3CC3)nc(N3CCN(C(=O)c4ccccc4F)CC3)c2c1C`, for which the inhibition was 4.1% (inactive).

In the case of `Nc1ccc(N=Nc2ccccc2)c2cccnc12`, the inhibition was -4.3% (inactive).

In the case of `Cc1[nH]n(-c2ccccc2)c(=O)c1/C=N/N1C(=O)c2ccc3c4c(ccc(c24)C1=O)CC3`, the inhibition is -2.7% (inactive).

In the case of `C#CCOCCOCCOCCNc1nc(N2CCN(C(=O)C(Cc3ccc(O)cc3)n3cc(C(N)CC(C)C)nn3)CC2)nc(N2CCN(C(=O)C(Cc3cc4ccccc4[nH]3)n3cc(C(N)Cc4ccc(O)cc4)nn3)CC2)n1` (centres undefined), the inhibition was 12% (inactive).

For `CCOC(=O)Nc1sc2nc(C)cc(C)c2c1-n1cccc1`, the inhibition was -25.7% (inactive).

On to `COc1cc(/C=C2\SC(=N)N(c3ccc(F)cc3)C2=O)ccc1O`, for which the inhibition is -30.7% (inactive).

For the compound `CC(=O)/C(=N\Nc1ccccc1Cl)Sc1cccc2cccnc12`, the inhibition is -17.2% (inactive).

`C/C(=N\Nc1nc2ccccc2[nH]1)c1ccccn1`: the inhibition is 91.3% (active).

For the compound `CC1(C)CC(=O)c2cc(OCC(=O)NCCN3CCOCC3)ccc2O1`, the inhibition is -16.7% (inactive).

In the case of `CC(=O)c1sc(-c2ccccc2)cc1N`, the inhibition was 4.5% (inactive).

Consider `COc1ccc(N2CCN(C(C)C(=O)N3CC(C)OC(C)C3)CC2)cc1` (centres undefined), for which the inhibition was -2.4% (inactive).

As to `COc1ccc(S(=O)(=O)N2CCN(C(=O)COc3ccc(C)c(C)c3)CC2)cc1OC`, the inhibition is -25.1% (inactive).

For the compound `COCCSc1nnc(NC(=O)CSc2ccccc2)s1`, the inhibition is -18.1% (inactive).

For the compound `O=[N+]([O-])c1ccccc1OC/C(=N\O)c1ccccc1`, the inhibition was 13.6% (inactive).

Turning to `COc1ccc(CC(=O)Nc2ccc(OC)nc2)cc1`, the inhibition is 35.7% (inactive).

Regarding `Cc1ccc(CNC(=O)C2CCCN(c3nc4ccccc4o3)C2)cc1` (centres undefined), the inhibition was -1.2% (inactive).

With `COc1ccc([N+](=O)[O-])cc1NC(=O)Cc1c(Cl)cccc1Cl`, the inhibition is 15.2% (inactive).

As to `CCCCn1c(-c2cccs2)nc2oc3ccccc3c(=O)c2c1=O`, the inhibition was 17.8% (inactive).

As to `CC(=O)/C(=N\Nc1ccccc1)Sc1cccc2cccnc12`, the inhibition is 13.9% (inactive).

With `C(=N\Nc1nc(-c2cccnc2)nc2ccccc12)/c1ccccc1`, the inhibition is -5.2% (inactive).

As for `CCOC(=O)c1cnn(-c2nc3sc4c(c3c(=O)[nH]2)CCCC4)c1N`, the inhibition was 75% (active).

Take `COc1cccc(NC(=O)C2CCN(C(=O)NC3CCCCC3)CC2)c1`: the inhibition was -51.6% (inactive).

On to `Cc1ccccc1CN(C)C(=O)CNC(=O)c1ccc2ccccc2c1`, for which the inhibition is -14.6% (inactive).

For `CC(/C=N\N1CCN(c2ccc(Cl)cc2)CC1)=C\c1ccccc1`, the inhibition is 53.7% (inactive).

For the compound `Cc1cc(C)nc(Nc2nc3ccccc3o2)n1`, the inhibition was 17.6% (inactive).

For `CC(=O)c1cccc(NC(=O)COC(=O)c2ccc(S(C)(=O)=O)c([N+](=O)[O-])c2)c1`, the inhibition is 18.1% (inactive).

`O=C(O)CCCc1c(-[n+]2ccccc2)[nH]c2ccccc12`: the inhibition is 5.9% (inactive).

As to `O=C(Nc1cccc2c1CCCC2)c1cc([N+](=O)[O-])cc([N+](=O)[O-])c1`, the inhibition is -11.2% (inactive).

`Cc1ccc(COC(=O)c2nn(C)c(=O)c3ccccc23)cc1`: the inhibition was -20% (inactive).

As to `O=C(O)c1ccc(-c2ccccc2)[nH]c1=O`, the inhibition was 5.6% (inactive).

For `CC1=C(C#N)C(NC(=O)c2ccco2)(C(F)(F)F)C(=O)N1` (centres undefined), the inhibition was 9.4% (inactive).

On to `Oc1c(C(c2ccccn2)N2CCCCC2)cc(Cl)c2cccnc12` (centres undefined), for which the inhibition was -6.4% (inactive).

Turning to `O=S(=O)(Nc1cccc2cccnc12)c1ccccc1`, the inhibition was 99.6% (active).

Consider `CCN1C(=O)c2ccccc2S(=O)(=O)c2ccc(C(=O)N3CCOCC3)cc21`, for which the inhibition was 16.4% (inactive).

Regarding `CCCOc1cccc(-c2cc(C(=O)NN)c3ccccc3n2)c1`, the inhibition is -44.7% (inactive).

In the case of `CCN(CC)CCCNC(=O)c1cc(Sc2nnc(C)s2)nc2ccccc12`, the inhibition was -6.1% (inactive).

As to `CCOC(=O)c1[nH]c(C)c(C(=O)OCc2c(C)noc2C)c1C`, the inhibition was -46% (inactive).

Consider `CCCN(CCC)CC(O)Cn1cc(/C=C/C(=O)c2ccccc2)c2ccccc21` (centres undefined), for which the inhibition is 19% (inactive).

In the case of `CC1=C(C(=O)Nc2ccccc2C)C(c2ccccc2)NC(=O)N1` (centres undefined), the inhibition is -32.2% (inactive).

With `COc1cccc(C(=O)Oc2cc(C)[nH]c(=O)c2[N+](=O)[O-])c1OC`, the inhibition is 6.3% (inactive).

For `O=C(O)CC1(CC(=O)Nc2ccc(C(F)(F)F)cc2)CCCC1`, the inhibition is -5.5% (inactive).

With `C=CCNC(=S)N/N=C(\C)c1cccnc1`, the inhibition is 3.5% (inactive).

Take `CCC(=O)Nc1ccc(C(=O)n2ccc(C)n2)cc1`: the inhibition is 5.2% (inactive).

As for `COc1ccc(S(=O)(=O)N2CCN(c3ccccn3)CC2)cc1[N+](=O)[O-]`, the inhibition is 5.2% (inactive).

As to `Clc1ccc(SCc2cc(N3CCOCC3)nc(-c3ccccn3)n2)cc1`, the inhibition was 10.2% (inactive).

Regarding `Cc1ccc(Cc2cnc(N3C(=N)SC(c4ccccc4)C3=O)s2)cc1` (centres undefined), the inhibition was 37.3% (inactive).

Consider `Oc1ccc2ccccc2c1N=Nc1ccc(F)cc1`, for which the inhibition is 6.7% (inactive) and 41.7% (inactive).

For `COc1ccc(/C=C(/C(=O)c2cccs2)N2C=CC=CC2=C(C#N)C#N)cc1`, the inhibition was -7.8% (inactive).

Turning to `CSC(=S)N/N=C(\C)c1ccc(Br)cc1`, the inhibition is 46.1% (inactive).

On to `COc1ccc(C(=O)/C=C/C(=O)N(Cc2ccc3c(c2)OCO3)C(C(=O)NC2CCCCC2)c2ccncc2)c(O)c1` (centres undefined), for which the inhibition is 15.5% (inactive).

Take `CN(CCCNC(=O)C1CCN(S(=O)(=O)N2CCC3(CC2)OCCO3)CC1)Cc1ccccc1`: the inhibition was -79.2% (inactive).

On to `COc1ccc(-c2nc(C)sc2CC(=O)O)cc1`, for which the inhibition was -5.7% (inactive).

On to `N#Cc1ccc(C(=O)Nc2nnc(-c3cccs3)o2)cc1`, for which the inhibition is -5.8% (inactive).

In the case of `CC(=O)c1ccc(Nc2ccc([N+](=O)[O-])c3nonc23)cc1`, the inhibition is 37.3% [at 20 µM] (inactive).

On to `Cc1ccc(C(=O)N[C@@H](C)CN2C3=NC[C@H](C(C)C)N3C[C@H]2Cc2ccc(O)cc2)cc1Br`, for which the inhibition is 19.2% (inactive).

As for `O=C(NNC(=O)C1CC=CCC1C(=O)O)c1cccs1` (centres undefined), the inhibition is 30.6% (inactive).

For `NS(=O)(=O)c1ccc(CCNC(=O)CSc2nc3ccsc3c(=O)n2CC2CCC(C(=O)O)CC2)cc1` (centres undefined), the inhibition is -14.6% (inactive).

Take `O=C(Oc1c(Cl)cc(Cl)c2cccnc12)c1cccc([N+](=O)[O-])c1`: the inhibition is 99.6% (active).

Regarding `COc1ccc(C2(NC(C)=O)CCN(C(=O)c3cccs3)CC2)cc1`, the inhibition is -9.8% (inactive).

`C/C(=N\Nc1nc(Cl)c(Cl)cc1Cl)c1ccc(S(=O)(=O)NCc2ccco2)cc1`: the inhibition was -56.4% (inactive).

`CC(=O)NC(Cc1cc(C)ccc1C)C(=O)N1CCN(C(=O)c2ccc([N+](=O)[O-])cc2)CC1` (centres undefined): the inhibition is -2.4% (inactive).

`c1coc(CN=C2NC(=NCc3ccco3)c3ccccc32)c1`: the inhibition is -31.2% (inactive).

Turning to `Cc1ccc(S(=O)(=O)N2CCOCC2)cc1C(=O)NC1CCSc2ccccc21` (centres undefined), the inhibition was 27.2% (inactive).

For the compound `CN(Cc1ccccc1)c1ccc(C(CC(N)=O)NC(=O)c2ccccc2)cc1[N+](=O)[O-]` (centres undefined), the inhibition is -1.2% [at 20 µM] (inactive).

Turning to `CN(C)CC(CCCCC(CN(C)C)C(=O)c1ccccc1)C(=O)c1ccccc1` (centres undefined), the inhibition is 12.5% (inactive).

Consider `COc1ccccc1CCNC(=O)C(=O)NCC1OCCN1S(=O)(=O)c1cc(F)ccc1F` (centres undefined), for which the inhibition is -43.3% [at 20 µM] (inactive).

Regarding `O=C(O)c1ccc(Nc2cc(Cl)c3nonc3c2[N+](=O)[O-])cc1`, the inhibition is 27.4% (inactive).

For the compound `COc1cccc(N2C(=O)CC(N3CCN(c4ccc([N+](=O)[O-])cc4)CC3)C2=O)c1` (centres undefined), the inhibition is -48.1% [at 20 µM] (inactive).

For `Oc1c(CN2CCN(c3ccccc3)CC2)cc(Br)c2cccnc12`, the inhibition is 64% (active).

As for `COCCN(C(=O)c1cccc(OC)c1)c1nnc(-c2ccncc2)s1`, the inhibition is 24.5% (inactive).

Regarding `O=C(Nc1ccc(NC(=O)c2ccccc2Cl)nc1)c1ccco1`, the inhibition is -2% (inactive).

With `O=C(O)c1ccccc1Nc1cc(Cl)c2nonc2c1[N+](=O)[O-]`, the inhibition is 34.1% (inactive).

Take `CC(NC(=O)Cn1nc(C(=O)O)c2ccccc2c1=O)C12CC3CC(CC(C3)C1)C2` (centres undefined): the inhibition was -21.3% (inactive).

Take `CS(=O)(=O)Nc1cccc2cccnc12`: the inhibition is 30.9% (inactive).

In the case of `Cc1c(C(=O)O)[nH]c2c1C(=O)CC(c1ccccc1)C2` (centres undefined), the inhibition was -26.9% (inactive).

In the case of `COc1cccc(Cn2c(=O)c3[nH]cnc3n(-c3ccccc3C)c2=O)c1`, the inhibition was 7.3% (inactive).

Turning to `CCOc1ccccc1N(C(=O)c1snc(C(N)=O)c1N)C(C(=O)NC1CCCC1)c1cccs1` (centres undefined), the inhibition was -14.9% (inactive).

For the compound `COc1ccc(C(=O)/C=C/C(=O)N(CC(=O)NC2CCCCC2)CC2CCCO2)c(O)c1` (centres undefined), the inhibition was 82.5% (active).

Take `COc1ccccc1N1CCN(CC(=O)c2c(C)[nH]c3ccccc23)CC1`: the inhibition was -0.2% (inactive).

In the case of `CC(=O)c1ccc(NC(=S)N2CCCC(CO)C2)cc1` (centres undefined), the inhibition is 35.3% (inactive).

Take `CCOc1ccc(CNc2ccc3c(c2)nc(C)n3C)cc1`: the inhibition was 7.3% (inactive).

Regarding `Cc1ccc2cccc(NS(=O)(=O)c3ccccc3)c2n1`, the inhibition is 83.9% (active).

Take `Oc1[nH]c2ccccc2c1N=NC(=S)N1CCOCC1`: the inhibition was 63.2% (active).

Take `CCNc1nc(Oc2ccc(C(=O)OC)cc2)nc(SC)n1`: the inhibition was 1.5% (inactive).

`Cc1ccc2ccc3ccc(C)nc3c2n1`: the inhibition was -8.8% [at 20 µM] (inactive).

Regarding `Cc1ccccc1C(=O)NC1CC2CCCC(C1)N2Cc1ccccc1` (centres undefined), the inhibition was -8.6% [at 20 µM] (inactive).

As to `CC(=O)/C(=N\Nc1cccc(Cl)c1)Sc1cccc2cccnc12`, the inhibition is 9.1% (inactive).
